Drawing on article PMC7862700, “An all-to-all approach to the identification of sequence-specific readers for epigenetic DNA modifications on cytosine”, this text covers binding signal for 1 sequence.

Holding throughout (experiment): DAPPL (digital affinity profiling via proximity ligation, sequencing); 10 mM Tris-HCl pH 7.5, 50 mM NaCl, 1 mM DTT, 4% glycerol, room temperature, 30 min; GST-TFs on glutathione beads, 16-mer random dsDNA library, 0.1% formaldehyde crosslink after washing; high values mean tight binding
One experiment deals with T1, FEV (Homo sapiens, UniProt Q99581 1-238).
T1 sequence: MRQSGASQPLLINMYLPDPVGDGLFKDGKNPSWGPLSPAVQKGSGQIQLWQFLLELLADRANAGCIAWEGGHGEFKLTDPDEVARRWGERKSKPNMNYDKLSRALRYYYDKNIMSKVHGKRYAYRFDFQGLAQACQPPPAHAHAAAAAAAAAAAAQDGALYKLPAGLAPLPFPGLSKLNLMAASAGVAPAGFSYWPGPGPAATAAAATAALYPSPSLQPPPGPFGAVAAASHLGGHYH
The following applies: protein: recombinant; tags: N-terminal GST; dsDNA, one strand shown. In a few lines: (§1)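 Binding signal is each hexamer's read frequency for a factor divided by its frequency in the tag-only sample. The factors were GST-fused human transcription factors from yeast, captured on glutathione beads, DNA-barcoded and pooled with that sample. Pools were incubated with 200 nmole of a random double-stranded 16-mer DNA library in Tris/NaCl/DTT/glycerol buffer at room temperature for 30 min, then washed, crosslinked with 0.1% formaldehyde, proximity-ligated with BsaI/T4 ligase (1 h, 37 °C), PCR-amplified and sequenced on an Illumina NextSeq500.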

The next experiment has as its target ETV5 (Homo sapiens, UniProt P41161 1-510). The following applies: protein: recombinant; tags: N-terminal GST; dsDNA, one strand shown. In a few lines: as §1
A further experiment deals with HSF1 (Homo sapiens, UniProt Q00613 1-529). To be noted: protein: recombinant; tags: N-terminal GST; chain copies: 3; dsDNA, one strand shown. The essentials: as §1
HSF1, sequence (Q00613 whole entry): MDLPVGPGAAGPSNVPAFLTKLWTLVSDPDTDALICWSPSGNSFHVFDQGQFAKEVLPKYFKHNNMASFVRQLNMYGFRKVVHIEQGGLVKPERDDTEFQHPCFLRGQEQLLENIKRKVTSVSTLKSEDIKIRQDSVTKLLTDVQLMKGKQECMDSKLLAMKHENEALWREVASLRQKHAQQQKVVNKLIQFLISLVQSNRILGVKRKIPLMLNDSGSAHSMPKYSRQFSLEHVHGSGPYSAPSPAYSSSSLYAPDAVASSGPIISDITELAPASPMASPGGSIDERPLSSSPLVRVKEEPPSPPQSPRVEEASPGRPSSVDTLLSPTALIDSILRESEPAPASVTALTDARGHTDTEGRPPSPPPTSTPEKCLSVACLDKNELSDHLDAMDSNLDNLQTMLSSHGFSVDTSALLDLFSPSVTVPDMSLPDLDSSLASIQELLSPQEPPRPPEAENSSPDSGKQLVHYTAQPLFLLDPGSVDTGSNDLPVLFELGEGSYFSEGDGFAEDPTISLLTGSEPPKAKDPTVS
In a further experiment the target is T2, SPIC (Homo sapiens, UniProt Q8N5J4 1-248).
T2 sequence: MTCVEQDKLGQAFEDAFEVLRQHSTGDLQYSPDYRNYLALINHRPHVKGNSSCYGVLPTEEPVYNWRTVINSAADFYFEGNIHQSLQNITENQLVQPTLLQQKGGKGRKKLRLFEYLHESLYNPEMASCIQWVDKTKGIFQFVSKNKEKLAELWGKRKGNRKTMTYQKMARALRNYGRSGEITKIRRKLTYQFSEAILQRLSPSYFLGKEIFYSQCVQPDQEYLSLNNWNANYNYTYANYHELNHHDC
To be noted: protein: recombinant; tags: N-terminal GST; dsDNA, one strand shown. In a few lines: as §1

A further experiment has as its target ELF4 (Homo sapiens, UniProt Q99607 1-663). To be noted: protein: recombinant; tags: N-terminal GST; dsDNA, one strand shown. The essentials: as §1
A further experiment addresses T3, ELK4 (Homo sapiens, UniProt P28324-2 1-405).
T3 sequence: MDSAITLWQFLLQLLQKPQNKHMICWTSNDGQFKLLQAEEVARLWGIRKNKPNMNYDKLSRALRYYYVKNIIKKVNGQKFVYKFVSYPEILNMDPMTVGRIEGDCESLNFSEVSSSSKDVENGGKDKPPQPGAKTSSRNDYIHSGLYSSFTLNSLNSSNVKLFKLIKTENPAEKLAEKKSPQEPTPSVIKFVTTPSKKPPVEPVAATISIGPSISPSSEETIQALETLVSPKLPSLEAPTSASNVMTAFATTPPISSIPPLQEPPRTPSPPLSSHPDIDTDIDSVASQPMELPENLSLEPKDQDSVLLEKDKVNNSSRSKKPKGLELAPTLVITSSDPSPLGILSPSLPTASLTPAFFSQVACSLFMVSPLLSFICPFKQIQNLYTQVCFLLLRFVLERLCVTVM
To be noted: protein: recombinant; tags: N-terminal GST; dsDNA, one strand shown. The essentials:
as §1

The target of another experiment is T4, ETV2 (Homo sapiens, UniProt O00321 1-342).
T4 sequence: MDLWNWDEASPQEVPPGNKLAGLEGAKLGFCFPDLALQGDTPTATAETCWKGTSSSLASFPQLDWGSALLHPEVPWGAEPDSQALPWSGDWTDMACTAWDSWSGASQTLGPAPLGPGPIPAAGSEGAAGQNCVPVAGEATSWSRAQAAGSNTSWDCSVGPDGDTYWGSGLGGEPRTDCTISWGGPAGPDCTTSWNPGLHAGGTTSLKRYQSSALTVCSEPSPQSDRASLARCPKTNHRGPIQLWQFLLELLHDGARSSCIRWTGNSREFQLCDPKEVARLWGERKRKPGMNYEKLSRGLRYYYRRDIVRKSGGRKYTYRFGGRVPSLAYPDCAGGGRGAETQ
The following applies: protein: recombinant; tags: N-terminal GST; dsDNA, one strand shown. The essentials: as §1

The target in the next experiment is T5, ELF3 (Homo sapiens, UniProt P78545 1-371).
T5 sequence: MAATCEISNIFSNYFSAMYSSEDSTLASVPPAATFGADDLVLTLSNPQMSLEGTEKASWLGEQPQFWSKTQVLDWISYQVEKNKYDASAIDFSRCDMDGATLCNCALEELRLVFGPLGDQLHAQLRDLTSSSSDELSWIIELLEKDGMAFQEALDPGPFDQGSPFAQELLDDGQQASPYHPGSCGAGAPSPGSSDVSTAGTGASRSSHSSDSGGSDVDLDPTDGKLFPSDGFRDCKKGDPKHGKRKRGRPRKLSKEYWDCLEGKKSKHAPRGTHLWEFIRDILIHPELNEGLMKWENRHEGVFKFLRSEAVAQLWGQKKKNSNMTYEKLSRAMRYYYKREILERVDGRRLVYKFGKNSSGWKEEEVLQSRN
The following applies: protein: recombinant; tags: N-terminal GST; dsDNA, one strand shown. In a few lines: as §1

Another experiment has as its target CRX (Homo sapiens, UniProt O43186 1-299). To be noted: protein: recombinant; tags: N-terminal GST; dsDNA, one strand shown. In a few lines:
as §1

A further experiment deals with ETV1 (Homo sapiens, UniProt P50549 1-477). The following applies: protein: recombinant; tags: N-terminal GST; dsDNA, one strand shown. The essentials:
as §1

The next experiment concerns the target T6, ERF (Homo sapiens, UniProt P50548 1-548).
T6 sequence: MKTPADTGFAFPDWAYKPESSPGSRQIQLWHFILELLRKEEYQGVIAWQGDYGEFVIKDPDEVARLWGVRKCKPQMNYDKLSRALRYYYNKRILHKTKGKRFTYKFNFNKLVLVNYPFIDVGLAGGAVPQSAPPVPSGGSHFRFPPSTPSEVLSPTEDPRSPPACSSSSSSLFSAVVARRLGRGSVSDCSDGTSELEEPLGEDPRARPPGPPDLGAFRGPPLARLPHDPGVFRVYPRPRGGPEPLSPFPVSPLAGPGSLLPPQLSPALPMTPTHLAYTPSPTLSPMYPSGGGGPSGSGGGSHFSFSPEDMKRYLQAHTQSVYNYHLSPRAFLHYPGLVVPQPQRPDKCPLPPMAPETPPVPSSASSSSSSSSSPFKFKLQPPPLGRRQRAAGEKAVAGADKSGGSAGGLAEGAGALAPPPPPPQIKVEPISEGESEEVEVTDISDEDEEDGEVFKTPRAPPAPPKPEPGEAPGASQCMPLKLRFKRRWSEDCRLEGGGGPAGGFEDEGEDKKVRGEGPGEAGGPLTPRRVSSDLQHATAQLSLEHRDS
To be noted: protein: recombinant; tags: N-terminal GST; dsDNA, one strand shown. In a few lines: as §1

The next experiment deals with T7, ETV3L (Homo sapiens, UniProt Q6ZN32 1-361).
T7 sequence: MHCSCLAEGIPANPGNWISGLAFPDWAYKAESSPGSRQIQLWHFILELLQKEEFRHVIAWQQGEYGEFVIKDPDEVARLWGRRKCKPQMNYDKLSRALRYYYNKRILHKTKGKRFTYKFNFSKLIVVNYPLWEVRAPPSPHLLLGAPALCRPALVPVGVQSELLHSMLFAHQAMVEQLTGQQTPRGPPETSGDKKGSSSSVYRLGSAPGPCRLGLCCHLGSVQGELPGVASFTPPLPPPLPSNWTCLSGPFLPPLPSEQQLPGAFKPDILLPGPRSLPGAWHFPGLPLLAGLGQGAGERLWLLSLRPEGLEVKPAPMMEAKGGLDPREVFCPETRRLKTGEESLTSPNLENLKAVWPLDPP
To be noted: protein: recombinant; tags: N-terminal GST; dsDNA, one strand shown. In a few lines: as §1

The next experiment concerns the target T8, ETS2 (Homo sapiens, UniProt P15036 1-469).
T8 sequence: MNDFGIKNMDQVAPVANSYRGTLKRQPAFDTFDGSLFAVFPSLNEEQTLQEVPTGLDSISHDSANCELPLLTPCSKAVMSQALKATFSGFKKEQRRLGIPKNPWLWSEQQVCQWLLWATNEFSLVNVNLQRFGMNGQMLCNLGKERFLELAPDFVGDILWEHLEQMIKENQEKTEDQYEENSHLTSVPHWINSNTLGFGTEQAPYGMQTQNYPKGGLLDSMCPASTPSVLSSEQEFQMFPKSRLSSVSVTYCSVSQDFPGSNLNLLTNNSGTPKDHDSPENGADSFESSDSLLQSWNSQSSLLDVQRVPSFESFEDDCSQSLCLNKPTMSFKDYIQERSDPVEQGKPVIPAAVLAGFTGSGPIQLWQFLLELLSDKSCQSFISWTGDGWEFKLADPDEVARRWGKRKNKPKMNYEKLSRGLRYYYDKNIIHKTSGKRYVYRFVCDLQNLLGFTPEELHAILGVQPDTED
To be noted: protein: recombinant; tags: N-terminal GST; dsDNA, one strand shown. The essentials: as §1

Another experiment has as its target T9, SPDEF (Homo sapiens, UniProt O95238 1-335).
T9 sequence: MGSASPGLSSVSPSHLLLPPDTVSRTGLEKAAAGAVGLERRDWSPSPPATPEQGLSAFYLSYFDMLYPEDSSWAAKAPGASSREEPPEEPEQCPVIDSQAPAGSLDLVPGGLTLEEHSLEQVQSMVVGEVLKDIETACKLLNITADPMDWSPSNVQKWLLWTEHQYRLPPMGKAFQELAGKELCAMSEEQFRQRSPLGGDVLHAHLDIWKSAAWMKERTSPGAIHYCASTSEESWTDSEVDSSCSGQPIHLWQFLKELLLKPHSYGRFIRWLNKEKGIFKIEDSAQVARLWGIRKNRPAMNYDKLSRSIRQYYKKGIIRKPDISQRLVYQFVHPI
The following applies: protein: recombinant; tags: N-terminal GST; dsDNA, one strand shown. In a few lines: as §1

In another experiment the target is T10, ETV7 (Homo sapiens, UniProt Q9Y603 1-341).
T10 sequence: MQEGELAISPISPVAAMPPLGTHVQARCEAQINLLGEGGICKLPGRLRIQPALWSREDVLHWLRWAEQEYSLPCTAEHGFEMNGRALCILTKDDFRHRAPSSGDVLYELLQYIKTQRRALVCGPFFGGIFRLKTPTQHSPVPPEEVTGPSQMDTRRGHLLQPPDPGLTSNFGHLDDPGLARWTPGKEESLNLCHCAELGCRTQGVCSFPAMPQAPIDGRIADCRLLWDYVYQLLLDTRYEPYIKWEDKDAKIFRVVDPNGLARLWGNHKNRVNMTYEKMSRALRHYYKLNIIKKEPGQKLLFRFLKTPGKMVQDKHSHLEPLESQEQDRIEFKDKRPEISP
The following applies: protein: recombinant; tags: N-terminal GST; dsDNA, one strand shown. The essentials:
as §1

The target of a further experiment is T11, ELF5 (Homo sapiens, UniProt Q9UKW6-2 1-255).
T11 sequence: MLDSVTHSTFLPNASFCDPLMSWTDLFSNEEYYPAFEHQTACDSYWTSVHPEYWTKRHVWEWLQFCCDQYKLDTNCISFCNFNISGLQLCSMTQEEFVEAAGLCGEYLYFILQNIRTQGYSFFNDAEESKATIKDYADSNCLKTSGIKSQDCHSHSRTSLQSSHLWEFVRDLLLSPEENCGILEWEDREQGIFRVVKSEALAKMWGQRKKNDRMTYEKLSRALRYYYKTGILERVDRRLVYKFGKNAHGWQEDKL
To be noted: protein: recombinant; tags: N-terminal GST; dsDNA, one strand shown. In a few lines:
as §1

The target of the next experiment is T12, ETV3 (Homo sapiens, UniProt P41162-2 1-143).
T12 sequence: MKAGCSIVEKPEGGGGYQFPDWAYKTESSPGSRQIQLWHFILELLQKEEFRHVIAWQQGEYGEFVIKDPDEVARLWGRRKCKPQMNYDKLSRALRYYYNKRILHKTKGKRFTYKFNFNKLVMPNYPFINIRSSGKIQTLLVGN
To be noted: protein: recombinant; tags: N-terminal GST; dsDNA, one strand shown. In a few lines: as §1

The target of the next experiment is ETV6 (Homo sapiens, UniProt P41212 1-452). To be noted: protein: recombinant; tags: N-terminal GST; dsDNA, one strand shown. In a few lines: as §1
ETV6, sequence (P41212 whole entry): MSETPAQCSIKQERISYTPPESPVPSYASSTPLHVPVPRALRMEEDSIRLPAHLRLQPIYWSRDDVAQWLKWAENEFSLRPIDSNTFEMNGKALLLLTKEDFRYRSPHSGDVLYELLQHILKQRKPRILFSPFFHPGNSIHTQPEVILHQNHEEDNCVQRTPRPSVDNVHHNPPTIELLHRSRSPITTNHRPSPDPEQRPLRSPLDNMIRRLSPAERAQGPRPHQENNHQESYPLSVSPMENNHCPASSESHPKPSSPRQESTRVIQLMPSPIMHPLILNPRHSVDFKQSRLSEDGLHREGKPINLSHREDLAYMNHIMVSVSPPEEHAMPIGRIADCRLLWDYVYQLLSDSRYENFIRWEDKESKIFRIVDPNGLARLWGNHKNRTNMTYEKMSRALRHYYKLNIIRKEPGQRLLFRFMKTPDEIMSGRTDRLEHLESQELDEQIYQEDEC

ETV5, sequence (P41161 whole entry): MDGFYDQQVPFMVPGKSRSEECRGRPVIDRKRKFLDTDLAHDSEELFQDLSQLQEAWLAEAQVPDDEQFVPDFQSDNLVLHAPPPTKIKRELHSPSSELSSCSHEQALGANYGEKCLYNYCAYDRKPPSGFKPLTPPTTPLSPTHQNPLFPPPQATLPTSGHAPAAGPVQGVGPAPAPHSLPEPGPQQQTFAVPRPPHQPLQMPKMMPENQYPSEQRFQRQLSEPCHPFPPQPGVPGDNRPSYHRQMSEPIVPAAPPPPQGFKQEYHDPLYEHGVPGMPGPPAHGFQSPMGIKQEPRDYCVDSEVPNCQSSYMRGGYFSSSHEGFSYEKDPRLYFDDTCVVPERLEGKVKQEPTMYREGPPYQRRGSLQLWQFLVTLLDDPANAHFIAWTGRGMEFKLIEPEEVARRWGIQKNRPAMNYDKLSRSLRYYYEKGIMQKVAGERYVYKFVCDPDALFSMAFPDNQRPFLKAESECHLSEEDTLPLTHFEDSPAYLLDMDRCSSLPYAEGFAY
CRX, sequence (O43186 whole entry): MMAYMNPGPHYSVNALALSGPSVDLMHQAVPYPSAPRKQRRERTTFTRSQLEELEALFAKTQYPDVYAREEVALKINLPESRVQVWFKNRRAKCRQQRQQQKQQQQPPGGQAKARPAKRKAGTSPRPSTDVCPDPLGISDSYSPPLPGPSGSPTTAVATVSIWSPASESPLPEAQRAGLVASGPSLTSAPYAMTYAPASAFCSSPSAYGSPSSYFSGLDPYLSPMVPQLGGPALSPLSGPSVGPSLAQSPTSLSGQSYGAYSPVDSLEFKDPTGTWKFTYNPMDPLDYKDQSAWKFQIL
ETV1, sequence (P50549 whole entry): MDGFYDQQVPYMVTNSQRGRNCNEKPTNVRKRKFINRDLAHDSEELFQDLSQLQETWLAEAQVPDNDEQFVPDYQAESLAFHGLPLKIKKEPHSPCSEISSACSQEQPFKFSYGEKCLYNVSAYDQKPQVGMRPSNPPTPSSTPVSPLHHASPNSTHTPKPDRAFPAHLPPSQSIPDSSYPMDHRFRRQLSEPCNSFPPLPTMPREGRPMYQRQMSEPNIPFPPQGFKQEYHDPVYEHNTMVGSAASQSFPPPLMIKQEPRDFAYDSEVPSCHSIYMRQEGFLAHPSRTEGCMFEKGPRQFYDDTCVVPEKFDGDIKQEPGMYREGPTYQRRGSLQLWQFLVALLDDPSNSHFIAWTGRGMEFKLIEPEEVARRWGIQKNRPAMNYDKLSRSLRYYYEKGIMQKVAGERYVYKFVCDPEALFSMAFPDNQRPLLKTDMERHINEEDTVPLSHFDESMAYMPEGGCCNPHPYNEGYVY
ELF4, sequence (Q99607 whole entry): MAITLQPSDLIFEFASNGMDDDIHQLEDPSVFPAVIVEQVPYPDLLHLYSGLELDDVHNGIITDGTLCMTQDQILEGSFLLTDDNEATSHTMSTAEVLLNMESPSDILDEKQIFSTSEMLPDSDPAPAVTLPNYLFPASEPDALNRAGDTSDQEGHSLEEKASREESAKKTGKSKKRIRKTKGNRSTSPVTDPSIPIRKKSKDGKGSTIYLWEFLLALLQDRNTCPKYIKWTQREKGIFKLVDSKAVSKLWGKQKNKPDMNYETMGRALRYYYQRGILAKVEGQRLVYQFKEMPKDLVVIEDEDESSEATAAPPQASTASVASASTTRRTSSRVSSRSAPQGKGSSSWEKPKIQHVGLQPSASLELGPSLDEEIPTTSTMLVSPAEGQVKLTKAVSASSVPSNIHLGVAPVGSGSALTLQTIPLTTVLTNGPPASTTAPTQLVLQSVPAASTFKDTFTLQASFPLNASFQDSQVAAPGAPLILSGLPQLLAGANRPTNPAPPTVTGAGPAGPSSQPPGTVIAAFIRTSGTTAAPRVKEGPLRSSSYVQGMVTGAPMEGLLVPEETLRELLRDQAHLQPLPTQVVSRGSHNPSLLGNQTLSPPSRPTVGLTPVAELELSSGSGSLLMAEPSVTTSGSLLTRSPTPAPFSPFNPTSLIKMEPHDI

As to TAAAAA, the binding signal is 1.29 fold enrichment (6-mer frequency, TF over GST control) in the experiment with FEV; 1.3 fold enrichment (6-mer frequency, TF over GST control) with ETV5; 1.56 fold enrichment (6-mer frequency, TF over GST control) with HSF1; 1.34 fold enrichment (6-mer frequency, TF over GST control) with SPIC; 1.45 fold enrichment (6-mer frequency, TF over GST control) with ELF4; 1.34 fold enrichment (6-mer frequency, TF over GST control) in the experiment with ELK4. The binding signal was 1.4 fold enrichment (6-mer frequency, TF over GST control) with ETV2; 1.33 fold enrichment (6-mer frequency, TF over GST control) in the experiment with ELF3; 1.82 fold enrichment (6-mer frequency, TF over GST control) with CRX; 1.26 fold enrichment (6-mer frequency, TF over GST control) with ETV1; 1.37 fold enrichment (6-mer frequency, TF over GST control) in the experiment with ERF; 1.37 fold enrichment (6-mer frequency, TF over GST control) in the experiment with ETV3L. The binding signal with ETS2 is 1.33 fold enrichment (6-mer frequency, TF over GST control); with SPDEF it was 1.32 fold enrichment (6-mer frequency, TF over GST control); with ETV7, 1.31 fold enrichment (6-mer frequency, TF over GST control); with ELF5, 1.29 fold enrichment (6-mer frequency, TF over GST control); in the experiment with ETV3 it was 1.25 fold enrichment (6-mer frequency, TF over GST control); in the experiment with ETV6 it was 1.26 fold enrichment (6-mer frequency, TF over GST control).
